# KLF5 inhibitor = kruppel-like factor 5 inhibition. DLD-1 KLF5 promoter-luciferase reporter, luminescence. inhibition, % at 5 µM. 0.23% of 290,000 active. AID 1700;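 active means inhibition above a per-plate limit of that plate's mean compound inhibition plus 3 SD, cut at about 60% in these data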;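 further: higher means less KLF5 promoter-driven luciferase light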
# aSyn UTR inh = 5' untranslated region of α-synuclein, MLPCN primary screen | AID 1813 | inhibition, % (tested at 7.5 µM) | 0.82% of 300,000 active | alpha-synuclein 5'UTR reporter, inhibitor activity; in the data active means inhibition above about 60%;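 further: H4 neuroglioblastoma cells stably carrying SNCA 5'UTR luciferase fusion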
# Ba/F3 V617F tox = reduce viability of Ba/F3 cells dependent on JAK2V617F; AID 1446; inhibition, % at 5.6 µM; 1.1% of 220,000 active; Ba/F3 EpoR-JAK2V617F viability, ATP luminescence;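 active means inhibition above the campaign mean plus 3 SD over all tested compounds, cut at about 24% in these data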;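 further: cytokine-independent growth of Ba/F3 cells driven by EpoR plus mutant JAK2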
# BaF3 tox = counter-screen for JAK2V617F inhibitors: parental Ba/F3 viability inhibitors | inhibition, % at 5.6 µM | CellTiter-Glo ATP luminescence | 1.1% of 220,000 active;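 active means inhibition above a per-campaign cutoff, the mean inhibition of all tested compounds plus 3 SD, cut at about 27% in these data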
# IEC-6 tox = kills IEC-6 intestinal cells in KLF5 counter-screen. IEC-6 cytotoxicity, luminescence viability. inhibition, % at 5 µM. 0.78% of 290,000 active. AID 1825
# APP 5UTR inh = APP translation inhibition. 0.82% of 190,000 active. SH-SY5Y APP 5'UTR-luciferase reporter, luminescence. inhibition, % at 2 µM. AID 1285;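 active means inhibition above a set limit, derived from the sample mean plus 3 SD, cut at about 45% in these data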
# IEC-6 cytotox cf = IEC-6 cytotoxicity, confirmation assay; shares compounds with IEC-6 tox; IEC-6 rat intestinal epithelial viability, luminescence; 63% of 1,900 active; AID 1907; inhibition, % at 5 µM
# A number is an active result; - = inactive; ? = inconclusive; . = not tested or not shown. Rows were chosen to be rich in hits. Some 2.2% of all compounds tested hit in one or more screens of this group. Unless noted, no stated cut-off is given here; in the data, active means inhibition above about 22%; inactive means the rest.
SMILES,KLF5 inhibitor,aSyn UTR inh,Ba/F3 V617F tox,BaF3 tox,IEC-6 tox,APP 5UTR inh,IEC-6 cytotox cf
CCCCn1c(SCc2c(C)noc2C)nc2cc(S(N)(=O)=O)ccc21,-,-,68,62,30,-,-
C/C(=N\NC(=O)c1n[nH]c2c1CCC2)c1ccco1,-,-,83.4,86.2,78.6,.,-
Nc1ccccc1C(=O)NCC1(c2ccccc2)CCCC1,-,-,.,.,-,.,.
COCCN(C(=O)Nc1ccccc1OC)c1nc2ccccc2s1,-,-,.,.,45,.,31
O=C1CN(C(=O)/C=C/c2ccc(Br)cc2)CCN1,-,-,.,.,-,.,.
Cc1ccccc1C(=O)N1CCN(c2ccc(NC(=O)c3ccc([N+](=O)[O-])o3)cc2)CC1,-,-,.,.,97.9,.,34.7
CCOc1ccc(OCCn2c(=S)[nH]c3c(N)ncnc32)cc1,-,-,-,-,-,-,.
CC(C)c1nnc(NC(=O)c2nc(S(=O)(=O)Cc3ccccc3)ncc2Cl)s1,-,-,.,.,42,.,-
CC(C)c1ccc(O)c(NC(=S)NC(=O)c2cccnc2)c1,-,-,-,-,34,-,-
Cc1cc(C)n(/N=C/c2cccs2)c(=O)c1C#N,-,-,-,-,71,-,-
O=C(CCCN1C(=O)/C(=C\c2ccccc2)SC1=S)Nc1ccc(C(=O)O)cc1,-,-,.,.,-,.,.
CCOc1ccc(-n2c(-c3ccc(OC)cc3)c[n+]3c2CCCCC3)cc1,-,-,97,74,22,-,27
COc1ccc(NC(=O)c2ccc(N3C(=O)C4CC=C(C)CC4C3=O)cc2)c(OC)c1 (stereo not given),-,-,.,.,-,.,.
COc1ccc2[nH]c3c4c(ccc3c2c1)C(=O)C=CC4=O,-,.,46,-,57,.,-
O=[N+]([O-])c1cc(Cl)c2cccnc2c1O,-,-,-,-,-,-,.
Cc1occc1C(=O)N/N=C/c1ccc(-c2ccccc2)cc1,-,-,.,.,28,.,31
CC(C)N1CCC(=NNc2ccc(S(=O)(=O)N3CCOCC3)cc2[N+](=O)[O-])CC1,-,-,-,-,-,-,.
Cc1ccc(NC(=S)N(CCCN2CCOCC2)Cc2ccco2)cc1Cl,-,-,-,-,-,-,.
Cc1scc(C(=O)N/N=C/c2ccco2)c1C,-,-,-,-,-,-,.
O=C(CCNC(=O)N1CCn2c1nc1ccccc12)NCc1ccccc1Cl,-,-,.,.,-,.,.
CCc1ccccc1NS(=O)(=O)Cc1ccccc1,-,-,.,.,-,.,.
COc1cc(/C=C/c2nc3ccccc3c(=O)[nH]2)cc(OC)c1OC,-,-,.,.,61,.,71
CC(C)c1ccc(NC(=O)C(c2ccccc2)N2CCN(C(=O)c3ccco3)CC2)cc1 (stereo not given),-,-,-,-,46,-,-
O=[N+]([O-])c1ccc(C[n+]2cc(-c3ccc(Cl)c(Cl)c3)n3c2CCCCC3)cc1,-,-,-,-,-,.,.
CCNS(=O)(=O)c1ccc(CCC(=O)N2CCCC2)cc1,-,-,.,.,-,.,.
SMILES,KLF5 inhibitor,aSyn UTR inh,Ba/F3 V617F tox,BaF3 tox,IEC-6 tox,APP 5UTR inh,IEC-6 cytotox cf
Nc1cccc(-c2nc3ccc(C(=O)c4ccccc4)cc3[nH]2)c1,-,-,.,.,72,.,60
CN1c2cccc3cccc(c23)N(C)C1c1cccs1,-,-,-,-,24,-,-
COc1ccc(-n2ncc3c(N4CCN(c5cccc(C)c5C)CC4)ncnc32)cc1,-,-,.,.,-,.,.
CCc1cc(C(=O)N/N=C/c2ccc(OC)cc2)c2ccccc2n1,-,-,.,.,30,.,-
CCCCCc1nc2c(c3c1CCCC3)CCCC2,-,-,-,-,-,.,.
Nc1ccc(N=Nc2ccccc2)c2cccnc12,-,-,.,.,33,.,34
Oc1[nH]c2ccc(Br)cc2c1N=NC(=S)Nc1ccc(F)cc1,-,-,-,-,22,.,-
COc1cc(-c2noc(C)c2C#Cc2ccsc2)cc(OC)c1OC,-,69,.,.,83,.,61
COc1ccc2nc(C)cc(SCC(=O)N/N=C/c3ccccc3)c2c1,-,-,-,-,-,-,.
CCn1ccc(C(=O)N2CCN(c3ncccn3)CC2)n1,-,-,.,.,-,.,.
c1ccc(CCNc2ccnc3cc4ccccc4cc23)cc1,-,117,53,43,87,-,43
COc1ccccc1-c1nnc(NC(=O)c2ccc(S(=O)(=O)N3CCCC3)cc2)o1,-,-,.,.,22,.,-
CC(NC(=O)c1c(F)cccc1Cl)c1ccc(-n2ccnc2)cc1 (stereo not given),-,-,.,.,-,.,.
Cc1ccc(CS(=O)(=O)c2ncc(Cl)c(C(=O)Nc3nnc(C(C)C)s3)n2)cc1,-,-,.,.,36,.,-
COc1ccc(N2CC(C(=O)N[C@@H](C)C(=O)NCCc3ccccc3)CC2=O)cc1 (stereo not given in full),-,-,.,.,-,.,.
CCOC(=O)c1ccc(CC2S/C(=C(\C#N)C(C)=O)NC2=O)cc1 (stereo not given),-,-,-,-,-,-,.
COc1ccccc1CC(=O)NNC(=O)CN(C)S(=O)(=O)c1ccc(Cl)cc1,.,-,.,.,.,.,.
COc1ccccc1C(=O)Nc1ccc2c(c1)nc(CCNC(=O)c1ccccc1)n2C,-,-,85,76,60,.,43
NCCOc1ccccc1-c1ccccc1,-,-,-,-,-,-,.
O=C(NCc1cccnc1)c1ccc(NC(=O)c2ccc(Br)cc2)cc1,-,-,.,.,89,.,43
Cc1cccc(NC(=O)CSc2nc3ccccc3nc2N2CCCCC2)c1,-,-,.,.,43,.,29
COc1cccc(NC(=O)c2nc(S(C)(=O)=O)ncc2Cl)c1,-,-,.,.,100,.,-
CCC[C@@H](CN[C@@H](CNC)C(C)C)NCCCCc1ccccc1,-,-,.,.,44,.,66
O=C(Cc1cn2ccsc2n1)OCc1ccccc1,-,.,-,-,35,-,-
Cn1ccsc1=NC(=O)c1ccc([N+](=O)[O-])o1,-,-,.,.,67,.,-
SMILES,KLF5 inhibitor,aSyn UTR inh,Ba/F3 V617F tox,BaF3 tox,IEC-6 tox,APP 5UTR inh,IEC-6 cytotox cf
NC(=O)CCCn1c(C(=O)c2ccc(Cl)cc2)c2ccc([N+](=O)[O-])cc2[n+]1[O-],.,-,.,.,.,.,.
CCn1c(CCNC(=O)c2cccs2)nnc1SCC(=O)NC1CCCCC1,-,-,-,-,25,-,-
Cc1cccc(CS(=O)(=O)c2ncc(Cl)c(C(=O)Nc3nnc(C(C)C)s3)n2)c1,-,-,.,.,60,.,-
Cc1cccc(OCC(=O)NCC(=O)N/N=C/c2cc(Br)cc(Br)c2O)c1,-,-,.,.,30,.,-
CCOc1ccc(C(=O)Nc2cccc3ncccc23)cc1Cl,-,-,.,.,-,.,.
CC12C(=O)N(c3ccc(OC(=O)c4ccco4)cc3)C(=O)C1C1c3ccccc3C2c2ccccc21 (stereo not given),-,-,-,-,-,-,.
O=C(c1c(Cl)nc2sccn12)N1CCN(c2cccc(Cl)c2)CC1,-,-,78,76,63,94,44
CCO[C@@H]1OC(C(=O)Nc2ccccc2)=C[C@H](c2coc3ccccc3c2=O)[C@H]1CCCO,-,?,-,-,25,-,-
Cc1onc(-c2ccccc2Cl)c1C(=O)N1CCN(C=O)CC1,-,-,.,.,-,.,.
CCc1ccccc1N(C)S(=O)(=O)c1ccc(-c2cc(C)no2)s1,-,-,.,.,47,.,-

# Screening results deposited in PubChem by several laboratories.
